In PMC7862700, “An all-to-all approach to the identification of sequence-specific readers for epigenetic DNA modifications on cytosine” one finds binding signal data, which are given here for 7 sequences.

Common to all, as to experiment: DAPPL (digital affinity profiling via proximity ligation, sequencing); 10 mM Tris-HCl pH 7.5, 50 mM NaCl, 1 mM DTT, 4% glycerol, room temperature, 30 min; GST-TFs on glutathione beads, 16-mer random dsDNA library, 0.1% formaldehyde crosslink after washing; high values mean tight binding
What all share (conditions): protein: recombinant; tags: N-terminal GST; dsDNA, one strand shown

For one experiment, the target named is T1, ERF (Homo sapiens, UniProt P50548 1-548).
T1 sequence: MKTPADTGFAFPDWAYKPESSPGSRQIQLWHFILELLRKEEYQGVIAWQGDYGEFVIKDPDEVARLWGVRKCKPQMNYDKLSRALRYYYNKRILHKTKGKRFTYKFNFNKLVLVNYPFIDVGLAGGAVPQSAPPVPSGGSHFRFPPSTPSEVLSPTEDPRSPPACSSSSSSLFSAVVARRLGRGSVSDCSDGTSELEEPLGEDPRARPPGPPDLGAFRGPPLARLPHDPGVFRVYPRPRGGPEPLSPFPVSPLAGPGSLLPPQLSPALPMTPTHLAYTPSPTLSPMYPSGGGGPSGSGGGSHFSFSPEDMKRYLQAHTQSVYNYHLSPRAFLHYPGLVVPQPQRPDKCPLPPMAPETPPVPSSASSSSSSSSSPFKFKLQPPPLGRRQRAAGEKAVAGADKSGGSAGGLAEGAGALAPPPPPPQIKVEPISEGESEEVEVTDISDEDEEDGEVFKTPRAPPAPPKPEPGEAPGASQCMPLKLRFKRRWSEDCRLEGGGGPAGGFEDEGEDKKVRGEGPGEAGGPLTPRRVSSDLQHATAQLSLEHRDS
An outline of the steps: (§1)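 A tag-only sample was pooled with DNA-barcoded human transcription factors that had been expressed in yeast as GST fusions and captured on glutathione beads. The pools were incubated for 30 min at room temperature with 200 nmole of a random double-stranded 16-mer DNA library in Tris/NaCl/DTT/glycerol buffer, then washed, crosslinked with 0.1% formaldehyde, proximity-ligated (BsaI/T4 ligase, 1 h, 37 °C), PCR-amplified and sequenced on an Illumina NextSeq500. Binding signal is each hexamer's read frequency for a factor divided by its frequency for the tag-only sample.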

Another experiment deals with T2, ETV3L (Homo sapiens, UniProt Q6ZN32 1-361).
T2 sequence: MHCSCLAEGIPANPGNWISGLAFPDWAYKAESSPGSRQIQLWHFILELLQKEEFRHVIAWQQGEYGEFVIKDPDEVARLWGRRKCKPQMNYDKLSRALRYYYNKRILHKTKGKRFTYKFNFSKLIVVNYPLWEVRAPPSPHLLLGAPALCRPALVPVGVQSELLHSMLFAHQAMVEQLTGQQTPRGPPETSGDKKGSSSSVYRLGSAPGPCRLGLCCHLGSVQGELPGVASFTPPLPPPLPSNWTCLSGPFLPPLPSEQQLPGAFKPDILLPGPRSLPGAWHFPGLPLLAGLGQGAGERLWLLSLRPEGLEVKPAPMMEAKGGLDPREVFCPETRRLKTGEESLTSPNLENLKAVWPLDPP
The procedure, abridged:
as §1

For another experiment, the target named is T3, ETS2 (Homo sapiens, UniProt P15036 1-469).
T3 sequence: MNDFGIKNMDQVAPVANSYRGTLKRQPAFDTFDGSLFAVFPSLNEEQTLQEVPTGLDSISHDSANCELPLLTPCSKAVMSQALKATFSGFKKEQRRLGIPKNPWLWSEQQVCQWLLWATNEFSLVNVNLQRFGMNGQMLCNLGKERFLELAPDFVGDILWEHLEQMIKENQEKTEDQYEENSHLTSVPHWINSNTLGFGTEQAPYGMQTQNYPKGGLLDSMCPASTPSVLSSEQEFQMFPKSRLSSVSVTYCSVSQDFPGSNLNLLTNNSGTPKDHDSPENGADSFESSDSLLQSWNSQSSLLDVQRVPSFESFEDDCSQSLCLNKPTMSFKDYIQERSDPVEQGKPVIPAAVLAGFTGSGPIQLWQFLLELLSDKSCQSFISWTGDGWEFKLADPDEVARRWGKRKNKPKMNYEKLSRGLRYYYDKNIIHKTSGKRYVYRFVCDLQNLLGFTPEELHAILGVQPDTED
An outline of the steps: as §1

Another experiment addresses T4, SPDEF (Homo sapiens, UniProt O95238 1-335).
T4 sequence: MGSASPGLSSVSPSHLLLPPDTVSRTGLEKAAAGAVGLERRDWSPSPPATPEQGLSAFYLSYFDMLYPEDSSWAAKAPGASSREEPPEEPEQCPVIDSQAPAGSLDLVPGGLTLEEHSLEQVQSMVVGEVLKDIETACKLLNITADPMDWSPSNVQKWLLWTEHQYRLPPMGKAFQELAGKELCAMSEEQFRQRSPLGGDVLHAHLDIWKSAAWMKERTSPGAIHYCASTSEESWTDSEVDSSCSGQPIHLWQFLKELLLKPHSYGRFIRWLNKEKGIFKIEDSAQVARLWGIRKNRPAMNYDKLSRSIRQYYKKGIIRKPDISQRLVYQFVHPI
The procedure, abridged:
as §1

The next experiment has as its target T5, ETV7 (Homo sapiens, UniProt Q9Y603 1-341).
T5 sequence: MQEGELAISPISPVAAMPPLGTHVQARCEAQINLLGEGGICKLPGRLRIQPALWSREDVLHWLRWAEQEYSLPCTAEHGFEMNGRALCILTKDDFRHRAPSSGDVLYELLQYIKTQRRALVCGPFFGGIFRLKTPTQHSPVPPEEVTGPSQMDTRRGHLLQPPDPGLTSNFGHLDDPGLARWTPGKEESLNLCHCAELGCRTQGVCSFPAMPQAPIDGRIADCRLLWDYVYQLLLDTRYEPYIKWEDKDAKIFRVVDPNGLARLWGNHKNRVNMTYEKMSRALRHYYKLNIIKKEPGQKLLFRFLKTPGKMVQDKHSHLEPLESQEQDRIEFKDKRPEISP
An outline of the steps: as §1

A further experiment deals with T6, ELF5 (Homo sapiens, UniProt Q9UKW6-2 1-255).
T6 sequence: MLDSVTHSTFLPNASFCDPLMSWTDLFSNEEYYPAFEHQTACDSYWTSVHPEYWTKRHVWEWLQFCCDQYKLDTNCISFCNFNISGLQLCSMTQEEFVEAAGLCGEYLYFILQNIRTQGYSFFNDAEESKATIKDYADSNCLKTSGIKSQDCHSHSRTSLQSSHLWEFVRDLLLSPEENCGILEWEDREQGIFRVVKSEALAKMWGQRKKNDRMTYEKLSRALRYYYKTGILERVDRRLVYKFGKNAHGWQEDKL
An outline of the steps: as §1

The next experiment concerns the target T7, ETV3 (Homo sapiens, UniProt P41162-2 1-143).
T7 sequence: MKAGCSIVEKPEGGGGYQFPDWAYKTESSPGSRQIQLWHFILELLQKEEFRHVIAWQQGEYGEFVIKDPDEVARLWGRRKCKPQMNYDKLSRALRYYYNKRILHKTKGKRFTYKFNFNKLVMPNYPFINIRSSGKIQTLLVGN
The procedure, abridged: as §1

In a further experiment the target is ETV6 (Homo sapiens, UniProt P41212 1-452). An outline of the steps:
as §1

ETV6, sequence (P41212 whole entry): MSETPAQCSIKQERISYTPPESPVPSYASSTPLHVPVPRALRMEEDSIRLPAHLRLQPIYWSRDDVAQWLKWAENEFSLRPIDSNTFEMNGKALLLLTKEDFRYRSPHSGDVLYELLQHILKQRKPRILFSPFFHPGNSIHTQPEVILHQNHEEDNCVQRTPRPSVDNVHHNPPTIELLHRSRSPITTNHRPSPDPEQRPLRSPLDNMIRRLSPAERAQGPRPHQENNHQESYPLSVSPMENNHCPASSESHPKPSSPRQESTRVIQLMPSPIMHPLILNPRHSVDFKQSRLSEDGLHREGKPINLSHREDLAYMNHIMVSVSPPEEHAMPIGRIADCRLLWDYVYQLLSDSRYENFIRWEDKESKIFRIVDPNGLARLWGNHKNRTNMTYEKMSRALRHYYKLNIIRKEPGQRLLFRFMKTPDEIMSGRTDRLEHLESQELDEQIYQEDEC

In the case of CTGCGT, the binding signal is 1.13 fold enrichment (6-mer frequency, TF over GST control) with ERF; 1.16 fold enrichment (6-mer frequency, TF over GST control) with ETV3L; 1.15 fold enrichment (6-mer frequency, TF over GST control) with ETS2; 1.2 fold enrichment (6-mer frequency, TF over GST control) with SPDEF; 1.23 fold enrichment (6-mer frequency, TF over GST control) with ETV7; 1.11 fold enrichment (6-mer frequency, TF over GST control) with ELF5. Also, the binding signal was 1.13 fold enrichment (6-mer frequency, TF over GST control) with ETV3 and 1.02 fold enrichment (6-mer frequency, TF over GST control) with ETV6.

Turning to CTCATA, the binding signal is 1.35 fold enrichment (6-mer frequency, TF over GST control) with ERF; 1.3 fold enrichment (6-mer frequency, TF over GST control) in the experiment with ETV3L; 1.35 fold enrichment (6-mer frequency, TF over GST control) with ETS2; 1.33 fold enrichment (6-mer frequency, TF over GST control) with SPDEF; 1.32 fold enrichment (6-mer frequency, TF over GST control) in the experiment with ETV7; 1.39 fold enrichment (6-mer frequency, TF over GST control) in the experiment with ELF5. Moreover, the binding signal was 1.26 fold enrichment (6-mer frequency, TF over GST control) with ETV3 and 1.27 fold enrichment (6-mer frequency, TF over GST control) with ETV6.

In the case of ATTGGG, the binding signal with ERF was 1.31 fold enrichment (6-mer frequency, TF over GST control); with ETV3L, 1.15 fold enrichment (6-mer frequency, TF over GST control); in the experiment with ETS2 it was 1.12 fold enrichment (6-mer frequency, TF over GST control); in the experiment with SPDEF, 1.19 fold enrichment (6-mer frequency, TF over GST control); with ETV7, 1.11 fold enrichment (6-mer frequency, TF over GST control); in the experiment with ELF5 it was 1.11 fold enrichment (6-mer frequency, TF over GST control). In addition, the binding signal is 1.15 fold enrichment (6-mer frequency, TF over GST control) with ETV3 and 1.16 fold enrichment (6-mer frequency, TF over GST control) with ETV6.

With CCCTTG, the binding signal with ERF was 1.24 fold enrichment (6-mer frequency, TF over GST control); in the experiment with ETV3L it was 1.08 fold enrichment (6-mer frequency, TF over GST control); with ETS2, 1.16 fold enrichment (6-mer frequency, TF over GST control); with SPDEF, 1.28 fold enrichment (6-mer frequency, TF over GST control); in the experiment with ETV7, 1.18 fold enrichment (6-mer frequency, TF over GST control); with ELF5, 1.1 fold enrichment (6-mer frequency, TF over GST control). Also, the binding signal in the experiment with ETV3 was 1.13 fold enrichment (6-mer frequency, TF over GST control); in the experiment with ETV6, 1.17 fold enrichment (6-mer frequency, TF over GST control).

Regarding CGTACC, the binding signal with ERF is 1.12 fold enrichment (6-mer frequency, TF over GST control); with ETV3L, 1.13 fold enrichment (6-mer frequency, TF over GST control); in the experiment with ETS2, 1.15 fold enrichment (6-mer frequency, TF over GST control); with SPDEF, 1.17 fold enrichment (6-mer frequency, TF over GST control); with ETV7, 1.1 fold enrichment (6-mer frequency, TF over GST control); in the experiment with ELF5 it was 1.19 fold enrichment (6-mer frequency, TF over GST control). Further, the binding signal in the experiment with ETV3 was 1.03 fold enrichment (6-mer frequency, TF over GST control); with ETV6, 1.16 fold enrichment (6-mer frequency, TF over GST control).

In the case of TACTAA, the binding signal with ERF is 1.2 fold enrichment (6-mer frequency, TF over GST control); with ETV3L, 1.23 fold enrichment (6-mer frequency, TF over GST control); in the experiment with ETS2 it was 1.21 fold enrichment (6-mer frequency, TF over GST control); with SPDEF, 1.22 fold enrichment (6-mer frequency, TF over GST control); with ETV7, 1.35 fold enrichment (6-mer frequency, TF over GST control); with ELF5, 1.25 fold enrichment (6-mer frequency, TF over GST control). Besides, the binding signal was 1.19 fold enrichment (6-mer frequency, TF over GST control) with ETV3 and 1.24 fold enrichment (6-mer frequency, TF over GST control) with ETV6.

For the sequence AAGCAG, the binding signal with ERF was 1 fold enrichment (6-mer frequency, TF over GST control); with ETV3L it was 1.04 fold enrichment (6-mer frequency, TF over GST control); with ETS2, 1.14 fold enrichment (6-mer frequency, TF over GST control); in the experiment with SPDEF, 1.13 fold enrichment (6-mer frequency, TF over GST control); with ETV7, 1.14 fold enrichment (6-mer frequency, TF over GST control); in the experiment with ELF5, 1.19 fold enrichment (6-mer frequency, TF over GST control). Further, the binding signal in the experiment with ETV3 was 1.1 fold enrichment (6-mer frequency, TF over GST control); with ETV6 it was 1.11 fold enrichment (6-mer frequency, TF over GST control).
